For 12 compounds, z-score results are on record in PubChem BioAssay.

The nature of this experiment: viability profiling in RPMI8226 myeloma cells – cell-based, resazurin fluorescence, basal, 24 h, PK04 Diversity Set, profiling panel (AID 1180).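 Further: RPMI8826 multiple myeloma cell line at 5000 cells per well; test concentration not given here.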 The following applies: higher = more signal. (In general: Resazurin is reduced to fluorescent resorufin, in cell work by metabolically active cells.)
In turn, `C[C@@H]1NC(=O)[C@@H](C)COC(=O)[C@H](C)NC(=O)[C@@H](C)COC1=O` returned a z-score of 0.18. With `C[n+]1ccc(-c2ccc(CO)cc2)cc1` the figure was -0.674. In turn, `O=C1C[C@@H](O)[C@@H](O)[C@@H]2[C@@H]3C(=O)N(C[C@@H]4CCCO4)C(=O)[C@@H]3CC[C@H]12` gave a z-score of -0.449.

`CCN1C(=O)[C@@H]2[C@H]3C(=CC[C@@H]2C1=O)C1(OCCCO1)[C@H]1O[C@H]1[C@H]3O`: the z-score was -5.89.

Compound `COC(=O)C=CCCc1coc(C=CCNC(=O)OC)n1` had a z-score of -0.102. With `COC(=O)CC=C[C@@H](C)[C@@H](C=NO[C@@H](C)c1cn([C@H](CO)Cc2ccccc2)nn1)NS(=O)(=O)c1ccc(C)cc1` the figure was -0.808.

As for `O=C(NN=C1C[C@@H](O)[C@@H](O)[C@@H]2[C@@H]3C(=O)N(C[C@@H]4CCCO4)C(=O)[C@@H]3CC[C@@H]12)OCc1ccccc1`, the z-score was -0.111. Compound `CCOC(=O)C1=NO[C@@]2(C=C(Br)C3(OCCCO3)[C@H]3O[C@H]32)C1` returned a z-score of -0.249. In the case of `COCCNC(=O)OCC1CCCC2(CC(OC(=O)NCc3ccc4c(c3)OCO4)CC(CCC(=O)N[C@@H](C)C(=O)OC)O2)O1` (some centres not stated) it was 0.528; in that of `COc1ccc(COC(=O)NN=C2C[C@@H](O)[C@@H](O)[C@@H]3[C@@H]4C(=O)N(c5ccc(F)cc5F)C(=O)[C@@H]4CC[C@H]23)cc1`, 0.643. The compound `CC(CCN1CCCc2nc(C)c(C)cc21)=NOC(C)CN1CCCCc2nc(C)c(C)cc21` (configuration not stated) showed a z-score of 0.347. With `COC(=O)CC=C[C@@H](C)[C@@H](C=NOCC[C@@H]1C=C[C@H](OC(C)=O)[C@@H](COC(C)=O)O1)OC` the figure was -0.325.
